Counter-ions that a name gives are not always drawn.
What was measured:
Conditions in all cases: treatment time: 24 h
A549-ACTB-RAB5A [1] = assay: lowest phenotypically active concentration; higher = less potent
Procedure, shortened: (§1)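 Phenotypic activity depended on meeting both a deviation and a reproducibility criterion. The fifteen gene-edited A549, HepG2 and WPMY1 reporter lines were treated at 0.3, 1, 3 or 9 µM for 24 h, four wells each, then imaged live with features normalised to solvent control wells. Deviation required ≥3 of 4 wells past the 95th percentile of control Euclidean distances, and reproducibility a median replicate Pearson correlation above the 95th percentile of non-replicates.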

A549-CANX-COX4 [2] = assay: as above
Procedure, shortened: as §1

A549-GM130-SQSTM1 [3] = assay: as above
Procedure, shortened: as §1

A549-TP53BP1-CLTA [4] = assay: as above
Procedure, shortened: as §1

A549-TUBA1B-RELA [5] = assay: as above
Procedure, shortened: as §1

A549-ACTB-RAB5A [6] = assay: phenotypically active (imaging signature differs from DMSO and reproducible) at any of 0.3-9 uM (binary (1 = active, 0 = inactive)); higher = active
Procedure, shortened: as §1

A549-CANX-COX4 [7] = assay: as above
Procedure, shortened: as §1

A549-GM130-SQSTM1 [8] = assay: as above
Procedure, shortened: as §1

A549-TP53BP1-CLTA [9] = assay: as above
Procedure, shortened: as §1

A549-TUBA1B-RELA [10] = assay: as above
Procedure, shortened: as §1

HepG2-ACTB-RAB5A = assay: as above
Procedure, shortened: as §1

HepG2-CANX-COX4 = assay: as above
Procedure, shortened: as §1

HepG2-GM130-SQSTM1 = assay: as above
Procedure, shortened: as §1

HepG2-TP53BP1-CLTA = assay: as above
Procedure, shortened: as §1

HepG2-TUBA1B-RELA = assay: as above
Procedure, shortened: as §1

WPMY1-ACTB-RAB5A = assay: as above
Procedure, shortened: as §1

WPMY1-CANX-COX4 = assay: as above
Procedure, shortened: as §1

WPMY1-GM130-SQSTM1 = assay: as above
Procedure, shortened: as §1

WPMY1-TP53BP1-CLTA = assay: as above
Procedure, shortened: as §1

WPMY1-TUBA1B-RELA = assay: as above
Procedure, shortened: as §1

Row | SMILES | lowest phenotypically active concentration (A549-ACTB-RAB5A [1]) [µM] | lowest phenotypically active concentration (A549-CANX-COX4 [2]) [µM] | lowest phenotypically active concentration (A549-GM130-SQSTM1 [3]) [µM] | lowest phenotypically active concentration (A549-TP53BP1-CLTA [4]) [µM] | lowest phenotypically active concentration (A549-TUBA1B-RELA [5]) [µM] | phenotypically active (A549-ACTB-RAB5A [6]) | phenotypically active (A549-CANX-COX4 [7]) | phenotypically active (A549-GM130-SQSTM1 [8]) | phenotypically active (A549-TP53BP1-CLTA [9]) | phenotypically active (A549-TUBA1B-RELA [10]) | phenotypically active (HepG2-ACTB-RAB5A) | phenotypically active (HepG2-CANX-COX4) | phenotypically active (HepG2-GM130-SQSTM1) | phenotypically active (HepG2-TP53BP1-CLTA) | phenotypically active (HepG2-TUBA1B-RELA) | phenotypically active (WPMY1-ACTB-RAB5A) | phenotypically active (WPMY1-CANX-COX4) | phenotypically active (WPMY1-GM130-SQSTM1) | phenotypically active (WPMY1-TP53BP1-CLTA) | phenotypically active (WPMY1-TUBA1B-RELA)
1 | Nc1nc(Cl)nc2c1ncn2[C@H]1C[C@H](O)[C@@H](CO)O1 [cladribine] | 3 | 1 | 1 | 3 | 1 | 1 (active) | 1 (active) | 1 (active) | 1 (active) | 1 (active) | 1 (active) | 1 (active) | 1 (active) | 1 (active) | 1 (active) | 1 (active) | 1 (active) | 1 (active) | 1 (active) | 1 (active)
2 | CCOC(=O)CCNc1cc(N2CCc3ccccc3CC2)nc(-c2ccccn2)n1 | 3 | 9 | 9 | 3 | 3 | 1 (active) | 1 (active) | 1 (active) | 1 (active) | 1 (active) | 1 (active) | 1 (active) | 1 (active) | 1 (active) | 1 (active) | 1 (active) | 1 (active) | 1 (active) | 1 (active) | 1 (active)
3 | O=C(c1cccc(Cl)c1F)N1CCN(Cc2cccc(Nc3nccs3)n2)CC1 | ≤ 0.3 | 1 | 1 | 1 | 1 | 1 (active) | 1 (active) | 1 (active) | 1 (active) | 1 (active) | 1 (active) | 1 (active) | 1 (active) | 1 (active) | 1 (active) | 1 (active) | 1 (active) | 1 (active) | 1 (active) | 1 (active)
4 | O=C(OC12CC3CC(CC(C3)C1)C2)c1ccc(NCc2cc(O)ccc2O)cc1 [Adaphostin] | 1 | 9 | 9 | 9 | 3 | 1 (active) | 1 (active) | 1 (active) | 1 (active) | 1 (active) | 1 (active) | 1 (active) | 1 (active) | 1 (active) | 1 (active) | 1 (active) | 1 (active) | 1 (active) | 1 (active) | 1 (active)
5 | Cc1cc(Nc2cc(C)c(C#N)c(NC(C)CCCC(C)(C)O)n2)n[nH]1 (stereo not given) [TC-A 2317 hydrochloride] | 1 | 1 | 1 | 1 | 1 | 1 (active) | 1 (active) | 1 (active) | 1 (active) | 1 (active) | 1 (active) | 1 (active) | 1 (active) | 1 (active) | 1 (active) | 1 (active) | 1 (active) | 1 (active) | 1 (active) | 1 (active)
6 | CNC(=O)Nc1ccc(-c2nc(N3CC4CCC(C3)O4)c3cnn(C4CCC5(CC4)OCCO5)c3n2)cc1 | ≤ 0.3 | ≤ 0.3 | ≤ 0.3 | ≤ 0.3 | ≤ 0.3 | 1 (active) | 1 (active) | 1 (active) | 1 (active) | 1 (active) | 1 (active) | 1 (active) | 1 (active) | 1 (active) | 1 (active) | 1 (active) | 1 (active) | 1 (active) | 1 (active) | 1 (active)
7 | CCCC1(CCC)CCC2(CCN(CCCN(CC)CC)C2)CC1 [Atiprimod dihydrochloride] | ≤ 0.3 | 3 | ≤ 0.3 | 1 | ≤ 0.3 | 1 (active) | 1 (active) | 1 (active) | 1 (active) | 1 (active) | 1 (active) | 1 (active) | 1 (active) | 1 (active) | 1 (active) | 1 (active) | 1 (active) | 1 (active) | 1 (active) | 1 (active)
8 | CCOC(=O)Nc1cc(-c2ccc(C)c(NS(C)(=O)=O)c2)nn2c(C)nnc12 [Bromosporine] | ≤ 0.3 | 1 | 1 | 1 | 1 | 1 (active) | 1 (active) | 1 (active) | 1 (active) | 1 (active) | 1 (active) | 1 (active) | 1 (active) | 1 (active) | 1 (active) | 1 (active) | 1 (active) | 1 (active) | 1 (active) | 1 (active)
9 | COc1cc(Br)c(Nc2nc(-c3c(C)nc4ncccn34)cs2)c(Br)c1 | 1 | 1 | 1 | 1 | 1 | 1 (active) | 1 (active) | 1 (active) | 1 (active) | 1 (active) | 1 (active) | 1 (active) | 1 (active) | 1 (active) | 1 (active) | 1 (active) | 1 (active) | 1 (active) | 1 (active) | 1 (active)
10 | Nc1ncnc2c1nc(Cl)n2C1O[C@H](CO)[C@@H](O)[C@H]1O (stereo not given in full) [8-Chloroadenosine] | 1 | 1 | 1 | 1 | 1 | 1 (active) | 1 (active) | 1 (active) | 1 (active) | 1 (active) | 1 (active) | 1 (active) | 1 (active) | 1 (active) | 1 (active) | 1 (active) | 1 (active) | 1 (active) | 1 (active) | 1 (active)
11 | Cc1c[nH]c2nccc(Oc3c(F)cc(Nc4cc(Cl)nc(N)n4)cc3F)c12 | ≤ 0.3 | ≤ 0.3 | ≤ 0.3 | ≤ 0.3 | 1 | 1 (active) | 1 (active) | 1 (active) | 1 (active) | 1 (active) | 1 (active) | 1 (active) | 1 (active) | 1 (active) | 1 (active) | 1 (active) | 1 (active) | 1 (active) | 1 (active) | 1 (active)
